Inconclusive results are not listed. Where a call stands in place of a potency, no number is given. Activity calls are given as the source filed them. Calls follow the shape of the dose curve; as a rule, active = well fitted inhibition curve with a large enough effect; inconclusive = small, poorly fitted or top-dose-only effect; inactive = flat fitted curve, though single readings scatter.
Tests used:
Test in all cases: qHTS profiling for inhibitors of Plasmodium falciparum proliferation (AID 504749); also: nearly all actives have a fitted effect of over 60% in size
Settings in all cases: P. falciparum in erythrocytes, SYBR Green DNA, 72 h; series mostly up to 28.7 µM
[1] = tested on: 7G8
Summary of the method: (§1)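 Readout was DNA-dye fluorescence from lysed cultures, ex 485/em 535 nm. Parasitized red cells had grown 72 h with compound; data scaled between 0.29 uM artemisinin and DMSO wells and corrected using vehicle-only plates.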

[2] = tested on: AA1029
Summary of the method: as §1

[3] = tested on: AS120
Summary of the method: as §1

[4] = tested on: ATS189
Summary of the method: as §1

[5] = tested on: ATS95
Summary of the method: as §1

[6] = tested on: C2A
Summary of the method: as §1

[7] = tested on: CP185
Summary of the method: as §1

[8] = tested on: CP191
Summary of the method: as §1

[9] = tested on: CP192
Summary of the method: as §1

[10] = tested on: 3D7
Summary of the method: as §1
Potency is read from the fitted curve at half-maximal effect.

CCN(CC)CCOc1ccc2nc(N(C)C)sc2c1
Potency [1]: inactive | Potency [2]: inactive | Potency [3]: inactive | Potency [4]: inactive | Potency [5]: inactive | Potency [6]: inactive | Potency [7]: inactive | Potency [8]: inactive | Potency [9]: inactive

NC(N)=NCC1COc2ccccc2O1 (configuration not stated)
Potency [10]: inactive | Potency [3]: inactive | Potency [4]: inactive | Potency [5]: inactive | Potency [7]: inactive | Potency [9]: inactive

CN(C)CCOc1ccc(/C(=C(/CCCl)c2ccccc2)c2ccccc2)cc1
Potency [10]: inactive | Potency [2]: inactive | Potency [3]: inactive | Potency [4]: inactive | Potency [6]: inactive | Potency [7]: inactive | Potency [8]: inactive | Potency [9]: inactive

O=C(Nc1ccc(O)cc1)c1ccccc1O
Potency [10]: inactive | Potency [2]: inactive | Potency [4]: inactive | Potency [5]: inactive | Potency [6]: inactive | Potency [7]: inactive | Potency [8]: inactive | Potency [9]: inactive

NC(=O)CC[C@@H]1NC(=O)[C@H](Cc2ccccc2)NC(=O)[C@H](Cc2ccc(O)cc2)NC(=O)[C@@H](N)CSSC[C@@H](C(=O)N2CCC[C@H]2C(=O)N[C@@H](CCCN=C(N)N)C(=O)NCC(N)=O)NC(=O)[C@H](CC(N)=O)NC1=O
Potency [10]: inactive | Potency [2]: inactive | Potency [5]: inactive | Potency [6]: inactive | Potency [7]: inactive | Potency [9]: inactive

CSc1nc2cc(Oc3cccc(Cl)c3Cl)c(Cl)cc2[nH]1
Potency [1]: 8.91 µM (active) | Potency [2]: 11.2 µM (active) | Potency [3]: 11.2 µM (active) | Potency [4]: 6.31 µM (active) | Potency [5]: 8.91 µM (active) | Potency [7]: 11.2 µM (active) | Potency [8]: 3.98 µM (active)

COC(=O)[C@@H](N)CS
Potency [1]: inactive | Potency [2]: inactive | Potency [3]: inactive | Potency [4]: inactive | Potency [6]: inactive | Potency [7]: inactive | Potency [8]: inactive | Potency [9]: inactive

Cc1cc(-c2ccc(N=Nc3c(S(=O)(=O)O)cc4cc(S(=O)(=O)O)cc(N)c4c3O)c(C)c2)ccc1N=Nc1c(S(=O)(=O)O)cc2cc(S(=O)(=O)O)cc(N)c2c1O
Potency [10]: inactive | Potency [2]: inactive | Potency [3]: 14.1 µM (active) | Potency [5]: inactive | Potency [6]: inactive | Potency [8]: inactive | Potency [9]: inactive

OCc1ccccc1
Potency [1]: 2.82 µM (active) | Potency [2]: inactive | Potency [6]: inactive | Potency [7]: inactive | Potency [9]: inactive

CCCC(CCC)C(=O)OC1C[C@H]2CC[C@@H](C1)[N+]2(C)C (some centres not stated)
Potency [1]: 11.2 µM (active) | Potency [2]: 11.2 µM (active)

COc1ccc2nc(NC(=O)Nc3ccccc3)sc2c1
Potency [1]: 10 µM (active) | Potency [2]: inactive | Potency [4]: inactive | Potency [5]: inactive | Potency [6]: inactive | Potency [7]: inactive | Potency [8]: inactive | Potency [9]: inactive

CC1CCC(NC(=O)N(CCCl)N=O)CC1 (configuration not stated)
Potency [10]: inactive | Potency [2]: inactive | Potency [3]: inactive | Potency [4]: inactive | Potency [5]: inactive | Potency [6]: inactive | Potency [7]: inactive | Potency [8]: inactive | Potency [9]: inactive

CCCCCCCCCC(=O)NO
Potency [10]: inactive | Potency [2]: inactive | Potency [3]: inactive | Potency [4]: inactive | Potency [5]: inactive | Potency [6]: inactive | Potency [7]: inactive | Potency [9]: inactive

CC(=O)c1ccc2c(c1)N(CCCN1CCN(CCO)CC1)c1ccccc1S2
Potency [1]: 7.08 µM (active) | Potency [2]: 8.91 µM (active) | Potency [7]: 10 µM (active) | Potency [8]: 11.2 µM (active)

CN1CCc2c(c3ccccc3n2Cc2ccccc2)C1
Potency [10]: inactive | Potency [3]: inactive | Potency [4]: inactive | Potency [6]: inactive | Potency [7]: inactive | Potency [8]: inactive | Potency [9]: inactive

O.O.O.O.O.O.O.O=S(=O)([O-])[O-].[Co+2]
Potency [1]: 2.82 µM (active) | Potency [2]: 8.91 µM (active) | Potency [3]: 5.01 µM (active) | Potency [4]: 11.2 µM (active) | Potency [5]: 5.01 µM (active) | Potency [6]: 12.6 µM (active) | Potency [7]: 12.6 µM (active) | Potency [8]: 8.91 µM (active)

C#C[C@]1(O)CC[C@@H]2[C@H]3CCC4=CC(=O)CC[C@H]4[C@H]3C(=C)C[C@@]21CC
Potency [2]: inactive | Potency [3]: inactive | Potency [4]: inactive | Potency [5]: inactive | Potency [6]: inactive | Potency [7]: inactive | Potency [9]: 0.379 µM (active)

Oc1cccc(O)c1O
Potency [2]: inactive | Potency [5]: inactive | Potency [6]: inactive | Potency [7]: inactive

Cn1c(O)c(N=NC(N)=S)c2ccccc21
Potency [1]: 12.6 µM (active) | Potency [9]: inactive

COc1ccccc1N1CCN(CCCC(=O)c2ccc(F)cc2)CC1
Potency [10]: inactive | Potency [2]: inactive | Potency [3]: inactive | Potency [4]: inactive | Potency [5]: inactive | Potency [6]: inactive | Potency [7]: inactive | Potency [9]: inactive

O=C(O)CC/C=C\CC[C@@H]1[C@@H](N2CCCCC2)[C@@H](O)C[C@@H]1OCc1ccc(-c2ccccc2)cc1
Potency [10]: inactive | Potency [2]: inactive | Potency [3]: inactive | Potency [4]: inactive | Potency [5]: inactive | Potency [6]: inactive | Potency [7]: inactive | Potency [9]: inactive

N=C(N)c1ccc(/C=C/c2ccc(C(=N)N)cc2O)cc1
Potency [1]: 3.98 µM (active) | Potency [2]: 10 µM (active) | Potency [3]: 12.6 µM (active) | Potency [5]: 10 µM (active) | Potency [6]: 3.98 µM (active) | Potency [7]: 10 µM (active) | Potency [8]: 1.41 µM (active) | Potency [9]: 5.36 µM (active)

CN(C)C(=O)CCSC(SCCC(=O)O)c1cccc(/C=C/c2ccc3ccc(Cl)cc3n2)c1 (configuration not stated)
Potency [1]: 8.91 µM (active) | Potency [3]: 10 µM (active) | Potency [9]: inactive

CC(C)=CCC/C(C)=C/C=C/C(C)=C/C=C/C(C)=C/C=C/C=C(C)/C=C/C=C(C)/C=C/C=C(\C)CCC=C(C)C
Potency [2]: inactive | Potency [4]: inactive | Potency [5]: inactive | Potency [6]: inactive | Potency [7]: inactive | Potency [9]: inactive

O=C(c1cc2ccccc2o1)N1CCN(Cc2ccccc2)CC1
Potency [1]: 7.94 µM (active) | Potency [3]: 8.91 µM (active) | Potency [6]: inactive | Potency [9]: inactive

COc1ccc2c(=O)c(C)c(-c3ccccc3)oc2c1CN(C)C
Potency [10]: inactive | Potency [3]: inactive | Potency [4]: inactive | Potency [6]: inactive | Potency [7]: inactive | Potency [8]: inactive | Potency [9]: inactive

CCCCCCCCCCCCCCCCOCCOCCOCCOCCOCCOCCOCCOCCOCCOCCOCCOCCOCCOCCOCCOCCOCCOCCOCCOCCO
Potency [1]: 5.62 µM (active) | Potency [3]: 14.1 µM (active) | Potency [5]: 11.2 µM (active)

CCOc1cc(-c2nccc3cc(OC)c(OC)cc23)cc(OCC)c1OCC
Potency [1]: 11.2 µM (active) | Potency [6]: inactive | Potency [8]: 11.2 µM (active)

CC[C@H]1OC(=O)[C@H](C)[C@@H](O[C@H]2C[C@@](C)(OC)[C@@H](O)[C@H](C)O2)C(C)[C@@H](O[C@@H]2O[C@H](C)C[C@H](N(C)C)[C@@H]2O)[C@](C)(OC)C[C@@H](C)C(=O)[C@H](C)[C@@H](O)[C@]1(C)O (some centres not stated)
Potency [1]: inactive | Potency [2]: inactive | Potency [4]: inactive | Potency [5]: inactive | Potency [6]: inactive | Potency [7]: inactive | Potency [9]: inactive

CC/C=C\C/C=C\C/C=C\C/C=C\C/C=C\CCCC(=O)O
Potency [10]: inactive | Potency [2]: inactive | Potency [3]: inactive | Potency [4]: inactive | Potency [5]: inactive | Potency [6]: inactive | Potency [7]: inactive | Potency [8]: inactive | Potency [9]: inactive

O=C(CCCN1CCN2CCCC2C1)c1ccc(F)cc1 (configuration not stated)
Potency [10]: inactive | Potency [3]: inactive | Potency [6]: inactive | Potency [7]: inactive | Potency [8]: inactive | Potency [9]: inactive

O=c1n(CC2CO2)c(=O)n(CC2CO2)c(=O)n1CC1CO1 (configuration not stated)
Potency [1]: 12.6 µM (active) | Potency [3]: inactive | Potency [4]: inactive

CC(C)OC(=O)Nc1ccc2nc(-c3cscn3)[nH]c2c1
Potency [10]: inactive | Potency [2]: inactive | Potency [3]: inactive | Potency [4]: inactive | Potency [5]: inactive | Potency [7]: inactive | Potency [8]: inactive | Potency [9]: inactive

C[C@@](Cc1ccc(O)c(O)c1)(NN)C(=O)O
Potency [10]: inactive | Potency [4]: inactive | Potency [5]: inactive | Potency [6]: inactive | Potency [7]: inactive | Potency [8]: inactive | Potency [9]: inactive

CCN(CC)CCC(=O)N1c2ccccc2Sc2ccc(Cl)cc21
Potency [1]: 8.91 µM (active) | Potency [4]: inactive | Potency [9]: inactive

Cc1c(C)c2c(c(C)c1OC(=O)CCC(=O)O)CC[C@@](C)(CCC[C@H](C)CCC[C@H](C)CCCC(C)C)O2
Potency [2]: inactive | Potency [3]: inactive | Potency [4]: inactive | Potency [5]: inactive | Potency [6]: inactive | Potency [7]: inactive | Potency [8]: inactive | Potency [9]: inactive

CC(=O)[C@H]1CC[C@H]2[C@@H]3C=CC4=CC(=O)CC[C@@]4(C)[C@H]3CC[C@]12C
Potency [1]: inactive | Potency [2]: inactive | Potency [3]: inactive | Potency [4]: inactive | Potency [5]: inactive | Potency [6]: inactive | Potency [7]: inactive | Potency [8]: inactive | Potency [9]: inactive

CC/C=C\C/C=C\C/C=C\CCCCCCCC(=O)O
Potency [10]: inactive | Potency [2]: inactive | Potency [3]: inactive | Potency [4]: inactive | Potency [6]: inactive | Potency [7]: inactive | Potency [9]: inactive

O=C(CCCN1CCC(C(=O)c2ccc(F)cc2)CC1)c1ccc(F)cc1
Potency [1]: 11.2 µM (active) | Potency [2]: inactive | Potency [3]: inactive | Potency [6]: inactive | Potency [7]: inactive | Potency [8]: 2 µM (active) | Potency [9]: inactive

CS(=O)(=O)c1ccc([C@@H](O)[C@@H](COC(=O)CN)NC(=O)C(Cl)Cl)cc1
Potency [10]: inactive | Potency [3]: inactive | Potency [4]: inactive | Potency [8]: inactive | Potency [9]: inactive

— PubChem BioAssay (NCATS)
